# Screening results as filed in PubChem BioAssay.
# VDR inhibitor: vitamin D3 receptor (human) inhibition; P11473; VDR-SRC2-3 peptide fluorescence polarization, 2 h; Potency, µM, hits mostly inhibitors; 400,000 compounds, 0.93% hits
# Target sequence (P11473 whole entry, looked up): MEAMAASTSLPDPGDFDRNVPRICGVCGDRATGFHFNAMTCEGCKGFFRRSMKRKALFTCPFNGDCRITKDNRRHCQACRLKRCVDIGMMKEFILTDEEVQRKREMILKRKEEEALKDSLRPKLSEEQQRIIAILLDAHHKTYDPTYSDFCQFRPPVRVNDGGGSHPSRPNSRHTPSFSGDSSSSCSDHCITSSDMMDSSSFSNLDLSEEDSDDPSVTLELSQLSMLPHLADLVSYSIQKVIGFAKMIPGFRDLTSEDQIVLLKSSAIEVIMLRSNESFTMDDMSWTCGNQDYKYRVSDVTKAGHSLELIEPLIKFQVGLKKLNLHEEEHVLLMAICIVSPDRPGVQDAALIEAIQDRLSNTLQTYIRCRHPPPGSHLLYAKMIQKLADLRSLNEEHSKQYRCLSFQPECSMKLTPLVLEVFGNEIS
#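 Reagent solutions, kept cold and dark, are dispensed first; compounds are then pinned in at 23 nl, plates briefly spun, and incubated 2 h at ambient temperature. Inhibition of VDR–SRC2-3 peptide binding is read by fluorescence polarization.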
# GLS inhibitor: blocks human kidney-isoform glutaminase activity. O94925. GLS enzymatic activity, qHTS titration. Potency, µM (doses to about 45.5 µM), actives largely listed as inhibitors. 410,000 compounds, 0.21% hits
#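 Human kidney-isoform GLS in 45 mM KH2PO4 pH 8.2, 0.02% Tween-20, with compound, started with 1mM L-Glutamine (added stock). Glutamate oxidase/HRP/Amplex red coupled fluorescence read at start and after 30 min at RT.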
# Pin1 inhibitor: inhibitors of human Pin1; Q13526; Potency, µM (highest dose often 115 µM), hits mostly inhibitors; Pin1 FP peptide displacement, HiFluor488, 10 min; 390,000 compounds, 0.009% hits; active = well fitted inhibition curve with a large enough effect in the polarisation, with a control signal flat, not every such curve was filed as active; inconclusive = small, poorly fitted or top-dose-only effect, or effect the other way, or a change in a side signal; inactive = no such curve, though single readings can be large or run the other way; the % refers to the polarisation
# Target sequence (Q13526 whole entry, looked up): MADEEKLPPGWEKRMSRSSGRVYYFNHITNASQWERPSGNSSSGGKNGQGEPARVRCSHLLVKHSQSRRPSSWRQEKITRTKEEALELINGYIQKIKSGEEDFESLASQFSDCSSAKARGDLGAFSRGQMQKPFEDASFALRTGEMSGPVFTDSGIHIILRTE
# Tb PFK inh-1: T. brucei PFK enzyme inhibition | T. brucei PFK, ADP-Glo luminescence | Potency, µM (top dose mostly 57.5 µM), hits mostly inhibitors | 330,000 compounds, 0.17% hits | AID 485367; also: nearly all actives have a fitted effect of over 60% in size
#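 Compounds were pin-transferred as a titration series up to 57 uM into substrate buffer (0.5 mM F6P, 0.1 mM ATP, pH 8.0), then 1.25 nM PFK was added and reactions ran 45 min before ADP-Glo detection.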
# PGK inhibitor: blocks T. brucei phosphoglycerate kinase; PGK/GAPDH coupled, Kinase-Glo luminescence, 60 min; P07378; AID 602233; 380,000 compounds, 0.043% hits; Potency, µM (titrated, usually from 57.5 µM), usual class: inhibitors; also: nearly all actives have a fitted effect of over 60% in size
#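 Luminescent ATP detection (Kinase-Glo Plus) follows a 60-minute room-temperature incubation, with wells lacking PGK as controls. Buffer: 100 mM TEA (pH 7.6), 5 mM MgCl2, 0.01% Tween-20. Coupling enzyme GAPDH (100 nM final) supplies unstable 1,3-BPG in-well.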
# TbPFK ATP: Tb phosphofructokinase inhibition, orthogonal luminescence | 1,100 compounds, 47% hits | Potency, µM (highest dose often 57.5 µM) | Tb PFK enzyme, ATP depletion, Kinase-Glo Plus luminescence | shares compounds with Tb PFK inh-1; calls by dose curve; also: nearly all actives have a fitted effect of over 60% in size
# Tb PFK inh-2: validation of T. brucei phosphofructokinase inhibitors. purified T. brucei PFK, ADP-Glo luminescence, 45 min. AID 504637. shares compounds with Tb PFK inh-1. 1,100 compounds, 41% hits. Potency, µM (top dose mostly 57.5 µM), most hits filed as inhibitors; also: nearly all actives have a fitted effect of over 60% in size
# Numbers stand for hits; n = inactive; u = inconclusive; x = not tested or not shown. In the library only some 1.1% were active in any assay of this set; here they are far more common. Unless noted, calls follow the shape of the dose curve; as a rule, active = well fitted curve in the direction sought with a large enough effect; inconclusive = small, poorly fitted or top-dose-only effect, or another doubt; inactive = no such curve, though single readings can be large; an effect the other way counts as inactive or inconclusive.
SMILES,VDR inhibitor,GLS inhibitor,Pin1 inhibitor,Tb PFK inh-1,PGK inhibitor,TbPFK ATP,Tb PFK inh-2
S=c1[nH]nc(-c2cccnc2)n1/N=C/C=C/c1ccco1,n,n,u,30.1µM,n,6.01µM,u
Cc1ccc(-n2c(O)c(C=Nc3ccc(S(N)(=O)=O)cc3)c(=O)[nH]c2=O)cc1,n,n,n,n,n,x,x
CN1C(=O)NC(=O)C2(CCCC2)C1=O,n,n,n,x,n,x,x
CCOc1ccc(-c2nc(CSCC(=O)NCCc3ccc(OCC)c(OCC)c3)c(C)o2)cc1,n,n,u,x,n,x,x
O=C(Cc1ccc(Br)cc1)Nc1ccc(S(=O)(=O)Nc2ncccn2)cc1,n,n,n,24µM,n,21µM,21µM
COc1ccc(CC(=O)OCC(=O)NC2CC2)cc1,n,n,n,23.9µM,n,u,n
CCCN1C(=O)S/C(=C/c2ccc(N3CCOCC3)o2)C1=O,89.1µM,n,u,u,n,n,n
CN(C)C1CSSSC1,n,x,x,x,x,x,x
ClCCN(CCCl)c1ccc(C=NNc2ncccn2)cc1,n,n,n,x,n,x,x
Cc1cccc(Cn2cccc(C(=O)Nc3nnc(C)s3)c2=O)c1,n,n,n,x,n,x,x
O=C1NC(=O)C(=Cc2ccc(Oc3ccc([N+](=O)[O-])cc3)cc2)C(=O)N1,32µM,n,n,n,n,x,x
CN(C)C1(CNC(=O)Nc2ccc(Cl)c(Cl)c2)CCCCC1,n,n,n,n,n,x,x
CCCCc1nc2ccccc2c(=O)n1-c1cccc(OC)c1,n,n,n,x,n,x,x
Cc1ccccc1NC(=O)N1Cc2ccccc2-n2nncc2C1,x,n,x,x,n,x,x
C[CH2][Hg][S]c1ccccc1C(=O)O,79µM,u,n,x,n,x,x
O=C(CCNc1ccc(F)c(Cl)c1)c1ccco1,n,n,n,u,n,13.5µM,21.3µM
O=[N+]([O-])c1cccc(CCl)c1,n,n,n,n,n,x,x
CCN(CC)C(=O)c1ccc(NC(=O)Cn2nc(-c3ccc(C)cc3)c3ccccc3c2=O)cc1,n,n,n,x,n,x,x
O=[N+]([O-])c1ccc(NCc2ccncc2)cc1,n,n,n,5.36µM,n,3.38µM,7.57µM
CCN(CC)c1ccc(N=Cc2c(O)n(-c3ccccc3)c(=O)[nH]c2=O)cc1,n,n,u,n,n,x,x
Cc1ccc(NC(=O)Nc2ccc(S(N)(=O)=O)cc2)cc1,n,n,n,21.3µM,n,13.5µM,u
O=C(O)C1C2c3ccccc3C(O)C1(C(=O)O)c1ccccc12 (stereo not given),n,n,n,x,n,x,x
O=C(COc1ccc([N+](=O)[O-])cc1)Nc1ccc(S(=O)(=O)N2CCOCC2)cc1,n,n,n,u,n,21.3µM,26.9µM
Cc1ccccc1-c1ccc2n1Cc1cnnn1-c1ccccc1-2,n,n,n,x,n,x,x
NCC(N)C(=O)c1ccccc1 (stereo not given),n,x,x,x,x,x,x
SMILES,VDR inhibitor,GLS inhibitor,Pin1 inhibitor,Tb PFK inh-1,PGK inhibitor,TbPFK ATP,Tb PFK inh-2
CCCCOC(=O)N(C)SN(C)C(=O)Oc1cccc2c1OC(C)(C)C2,3.2µM,x,x,x,x,x,x
COc1ccc(-c2nc(CN3C(=O)CN=C(c4ccccc4)c4ccccc43)c(C)o2)cc1OC,n,n,n,x,n,x,x
CCn1cc(C(=O)NCc2ccco2)c(=O)c2cc(F)c(N3CCN(C(=O)c4ccco4)CC3)cc21,n,n,u,9.53µM,n,u,u
CC1=NNC(=O)C1Br (stereo not given),u,n,n,x,n,x,x
Cc1cc(O)c2c(c1)C(=O)C13C(=C2O)C(=O)[C@H]2[C@@H](O)[C@@H]1[C@H]1[C@H](O)[C@@H]3C(=O)C3=C(O)c4c(O)cc(C)cc4C(=O)C312 (stereo not given in full),n,n,n,n,n,x,x
CCc1ccc(NC(=O)c2ccc(F)c(S(=O)(=O)N3CCC4(CC3)OCCO4)c2)cc1,n,n,u,x,n,x,x
O=c1cccc2n1CC1CC2CN2CCCCC12 (stereo not given),n,x,x,x,x,x,x
CC[C@H](C)[C@H](NC(=O)[C@H](CCCN=C(N)N)NC(=O)[C@H](CCCN=C(N)N)NC(=O)[C@H](CC(C)C)NC(=O)[C@H](Cc1ccccc1)NC(=O)CNC(=O)CNC(=O)[C@@H](N)Cc1ccc(O)cc1)C(=O)O,n,x,x,x,x,x,x
Cc1cc(O)c(-c2cc(O)c(C)cc2O)cc1O,25.1µM,u,n,12µM,n,3.01µM,8.49µM
CCN(CC)C(=O)[C@@H]1C=C2c3cccc4[nH]cc(c34)C[C@H]2N(C)C1,x,n,x,x,x,x,x
Cc1ccc(NC2c3ncccc3C(=O)N2Cc2cccs2)cc1C (stereo not given),n,n,n,u,n,n,n
O=C(N/N=C/c1ccc(O)c(O)c1O)/C(=C/c1ccc([N+](=O)[O-])cc1)NC(=O)c1ccccc1,u,n,u,23.9µM,n,3.38µM,10.7µM
O=[N+]([O-])c1ccc(Cc2ccncc2)cc1,n,u,n,u,n,u,30.1µM
COc1cc(C2/C(=C(/O)c3ccc(F)cc3)C(=O)C(=O)N2CCCC(=O)O)ccc1O (stereo not given),n,n,n,u,n,12µM,21.3µM
Clc1ccc2scc(CN3CCCCC3)c2c1,n,n,n,u,n,u,u
COc1cc(OC)c(OC)cc1/C=C1/C(=O)NC(=O)N(Cc2ccccc2)C1=O,n,n,n,n,n,x,x
CN(C)c1ccc(/C=C2/C(=O)NC(=O)N(Cc3ccco3)C2=O)cc1,u,n,n,n,n,x,x
O=C(Cc1ccc(Br)cc1)N/N=C/c1cccnc1,n,n,n,16.9µM,n,13.5µM,u
CC(c1cccs1)N(Cc1ccco1)C(=O)Nc1ccc(Cl)c(Cl)c1 (stereo not given),n,n,n,u,n,n,n
O=C1[O][Sb-]23[O]C(=O)C([O]2)C2[O][Sb-]4([O]C(=O)C([O]4)C1[O]3)[O]C2=O,x,n,x,x,x,x,x
OCCN1CCN(C(=S)c2ccc(Cl)c(Cl)c2)CC1,22µM,n,n,19µM,n,5.4µM,13µM
Cc1[nH]c2c(Cl)cccc2c1CCN,n,n,n,19µM,n,10.7µM,10.7µM
Cc1ccc(S(=O)(=O)NP(=O)(Oc2ccccc2)Oc2ccccc2)cc1,n,n,n,n,x,x,x
Cc1ccc(S(=O)(=O)CNC(=S)c2ccc3ccccc3c2)cc1,n,n,n,u,n,n,30.1µM
COC(=O)C1=C(c2ccc(F)cc2F)C[C@@H]2CC[C@H]1N2C(=O)N1CCC(O)CC1,n,n,n,n,n,x,x
CC1=C(C(=O)Nc2ccccc2)C(c2ccc[nH]2)n2ncnc2N1 (stereo not given),n,u,u,u,x,u,n
CC(=O)O[C@H]1C(=O)[C@@]2(C)C([C@H](OC(=O)c3ccccc3)[C@]3(O)C[C@H](OC(=O)[C@H](O)[C@@H](NC(=O)c4ccccc4)c4ccccc4)C(C)=C1C3(C)C)[C@]1(OC(C)=O)CO[C@@H]1C[C@@H]2OC(=O)[C@H](C)NC(=O)c1ccc(-c2c3ccc(=O)cc-3oc3cc(O)ccc23)c(C(=O)O)c1 (stereo not given in full),n,x,x,x,x,x,x
CN1CC[C@@]2(CCCN(C(=O)Oc3ccccc3)C2)C1,n,x,x,x,x,x,x
COc1ccc(NC(=O)CN2CC=C(c3ccccc3)CC2)cc1S(=O)(=O)N1CCOCC1,n,n,n,n,n,x,x
